The text below walks through data of PubChem BioAssay AID1220 (Sanford-Burnham Center for Chemical Genomics, 2008).

The structures appear in SMILES notation. Hit rate of the full screen: of about 190,000 compounds, about 1,300 (0.68%) were called active. Cut-off read from the data, not from the text of the source: active = inhibition above about 50%; inactive = the rest. Shown is part of a subset that was picked to be rich in actives.

Sequence of Mannose-6-phosphate isomerase (Homo sapiens) (P34949 whole entry, looked up): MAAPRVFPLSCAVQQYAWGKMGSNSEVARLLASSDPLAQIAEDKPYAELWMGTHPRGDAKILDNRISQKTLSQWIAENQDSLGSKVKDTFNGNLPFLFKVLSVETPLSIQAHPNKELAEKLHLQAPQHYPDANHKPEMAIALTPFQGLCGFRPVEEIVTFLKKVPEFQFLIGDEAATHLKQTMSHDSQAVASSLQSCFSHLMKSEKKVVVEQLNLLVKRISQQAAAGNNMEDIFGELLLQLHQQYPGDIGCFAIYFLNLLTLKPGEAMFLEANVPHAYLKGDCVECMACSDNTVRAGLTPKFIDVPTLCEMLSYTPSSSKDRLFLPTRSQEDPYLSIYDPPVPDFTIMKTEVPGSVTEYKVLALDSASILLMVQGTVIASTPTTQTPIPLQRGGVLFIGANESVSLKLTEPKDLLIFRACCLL

This test addresses Mannose-6-phosphate isomerase (Homo sapiens) (UniProt P34949). The test can be described thus: human PMI inhibitors, high substrate, primary screen, biochemical, fluorescence intensity, high mannose 6-phosphate (AID 1220). Particulars: recombinant PMI enzyme, coupled fluorescence intensity; at 20 µM; stronger effect = higher value.
Consider `Cc1nnc(C)c2c(C)n(C(c3ccccc3)c3ccccc3)c(C)c12`, for which the inhibition – broadly, the change of the read-out against control, counted positive when it falls – is 8% (inactive). Turning to `COc1cc(NC(=O)C2CCCCC2)c2ncccc2c1`, the inhibition was 4.2% (inactive).

In the case of `COc1ccc(-n2c(C)cc(/C=C/c3nc(O)c([N+](=O)[O-])c(=O)[nH]3)c2C)cc1`, the inhibition was 1.6% (inactive).

Take `Cc1ccc(/C(N)=N/OC(=O)c2cccc(F)c2)cc1`: the inhibition is 3.9% (inactive). Regarding `N#CC1=C(N)Oc2cc(O)ccc2C1c1cccs1` (configuration not stated), the inhibition is 10.1% (inactive). Next, `COc1ccc2c(c1)CC/C(=C\C=C\c1ccccc1)C2=O`: 52.8% (active); `COC(=O)c1cccc(NC(=S)N2CCN(c3ccccc3F)CC2)c1`: 4.7% (inactive); `Cc1cc(NC(=O)CSc2nc(-c3ccccc3)nc3c2c(=O)n(C)c(=O)n3C)no1`: -6.7% (inactive). `CC(=O)N1CCC(N(CCCOC(C)C)C(=O)Nc2ccc(C)c(C)c2)CC1`: the inhibition was 0.4% (inactive).

For the molecule `COc1ccc(NC(=O)c2cc(S(=O)(=O)N3CCCCC3)ccc2N2CCCCC2)cn1`, the inhibition is 55.3% (active).

For the molecule `O=C(c1ccc(C(F)(F)F)cc1)N1CCC(=O)N(C(COCc2ccccc2)Cc2ccccc2)CC1` (configuration not stated), the inhibition was -5.1% (inactive). For the molecule `c1ccc2c(c1)ccc1ncccc12`, the inhibition was -5.5% (inactive). Next, `c1ccc(-c2csc3ncnc(NCCCN4CCOCC4)c23)cc1`: -16.3% (inactive); `c1ccc2c(CCNc3ncnc4nc[nH]c34)cccc2c1`: 10% (inactive). Next, `CC1(c2ccccc2Cl)NC(=O)N(CC(=O)NCc2ccco2)C1=O` (configuration not stated): -3% (inactive); `CCOC(=O)Cn1c(-c2cccnc2Cl)nc2cc(Cl)c(Cl)cc21`: 21.1% (inactive); `Cc1cc2ccccn2c1C(=O)c1ccc(Cl)c([N+](=O)[O-])c1`: 3.4% (inactive). In the case of `CCOc1cc(NC(=S)NCC2CCCO2)c(OCC)cc1NC(=O)c1ccccc1F` (configuration not stated), the inhibition was 53.9% (active). `O=C(NC(=S)Nc1ccccc1N1CCOCC1)c1sc2ccccc2c1Cl`: the inhibition was 7.5% (inactive). Next, `CCC(=O)NC(c1ccc(OC)cc1)c1c(O)ccc2ccccc12` (configuration not stated): 44.2% (inactive); `O=c1c2ccccc2nc2ccc(N3CCOCC3)nn12`: 0.2% (inactive). In the case of `CCc1nnc(NC(=O)c2ccc(N(C)S(=O)(=O)c3ccccc3)cc2)s1`, the inhibition is -6.4% (inactive).

Take `COc1ccc(NC(=O)c2ccc(NC(=O)C(C)C)cc2)c([N+](=O)[O-])c1`: the inhibition was 1.6% (inactive).

For the molecule `COc1cccc(OC)c1C(=O)Nc1ccc(NC(=O)c2ccco2)cc1`, the inhibition is 3.3% (inactive). Regarding `Nc1ccc(OCC(O)C[n+]2ccc(CCS(=O)(=O)[O-])cc2)cc1` (configuration not stated), the inhibition was 53.8% (active). For `Cc1onc(-c2ccccc2)c1C(=O)Oc1cccnc1`, the inhibition was -0.5% (inactive). As for `O=C(CCNC(=O)Cn1ccc2ccccc2c1=O)NCCCN1CCOCC1`, the inhibition was 10.9% (inactive). In the case of `CCOC(=O)C(NC(=O)Nc1ccc(C(N)=O)cc1)(c1ccccc1)C(F)(F)F` (configuration not stated), the inhibition is -6.9% (inactive).

With `COc1cccc(NC(=O)CSCC(=O)O)c1`, the inhibition is 8.3% (inactive). For `CCOC(=O)CSc1nc(C)c2cc(C)c(C)cc2n1`, the inhibition was 1.6% (inactive). On to `CN1C(=O)c2ccc(NC(=S)NC(=O)C(C)(C)C)cc2C1=O`, for which the inhibition is 8.4% (inactive). For the molecule `COc1ccc(Br)cc1C1CC(=O)N2CN(Cc3ccccc3)CSC2=C1C#N` (configuration not stated), the inhibition was 55.7% (active). In the case of `COc1ccc(NC(=S)Nc2ncccc2C)c(OC)c1`, the inhibition is 10.1% (inactive). Next, `O=S(=O)(c1ccccc1)N1CCN=C1SCc1ccc(Cl)cc1`: 51.5% (active); `CN(C)/N=C/c1c(O)ccc2ccccc12`: 26.9% (inactive). Consider `CC(C)Cc1ccc(/C=C/C(=O)N2CCCCC2)cc1`, for which the inhibition was 9.7% (inactive). For `Cc1cccc(Nc2nc(-c3c(C)nc4ccccn34)cs2)c1`, the inhibition was 47% (inactive). In the case of `Cc1ccc(N=Cc2cc(Cl)cc(Cl)c2O)nc1`, the inhibition is 58.6% (active). Turning to `O=C(CCc1nnc(CCCc2ccccc2)o1)NCCc1ccccc1`, the inhibition was -1.7% (inactive). In the case of `COc1cc(/C=C/C(=O)Nc2cc(S(=O)(=O)N3CCOCC3)ccc2N2CCCC2)cc(OC)c1OC`, the inhibition was 19.5% (inactive). Take `O=C(Nc1nc(-c2ccc(Cl)cc2)cs1)NC1CCCCC1`: the inhibition is -7.6% (inactive).

For the molecule `Cc1ccc(NC(=O)c2cc(S(=O)(=O)N3CCCCC3)ccc2N2CCOCC2)cc1F`, the inhibition was 9.5% (inactive). As for `COc1ccc(CNC(=O)CSc2nnc3c(Cl)cc(C(F)(F)F)cn23)cc1OC`, the inhibition was 12.9% (inactive). Consider `O=[N+]([O-])c1ccc(Oc2cccc3cccnc23)c([N+](=O)[O-])c1`, for which the inhibition is 11.4% (inactive). In the case of `COc1ccc2c(c1)OC13CCN(C)CC1C2C(C(=O)c1ccc(F)cc1)C(=O)N3` (configuration not stated), the inhibition was -3.5% (inactive).

Turning to `Oc1ccc(N2CCN(Cc3ccc(OCCCN4CCCCC4)cc3)CC2)cc1`, the inhibition was 58.4% (active).

With `CCC12CN3CC(CC)(CN(C1)C3c1ccccc1Cl)C2O` (configuration not stated), the inhibition was 6.4% (inactive). Consider `O=C(CCN1C(=O)c2ccccc2C1=O)N(CCO)Cc1ccccc1`, for which the inhibition was 0.1% (inactive).

In the case of `CCCCOC(=O)c1ccc(NC(=S)NC(=O)c2c(Cl)cnn2C)cc1`, the inhibition is 62.3% (active). On to `Clc1ccc(-c2cn3cc(Br)ccc3n2)cc1Cl`, for which the inhibition was -15.2% (inactive).

With `CC1CCN(CCNC(=O)CN(C)S(=O)(=O)c2cccc3nsnc23)CC1`, the inhibition is 0.3% (inactive). Turning to `CCCCc1nnc(NC(=O)CSc2nc(=O)cc(N)n2-c2ccccc2)s1`, the inhibition is 0.8% (inactive). `COc1cc(C2C3C(=O)N(Cc4ccccc4)C(=O)C3ON2c2ccccc2)cc(OC)c1O` (configuration not stated): the inhibition is 54.2% (active). Consider `O=C(CN1C2CCCC1CC(NC(=O)c1ccccc1)C2)Nc1nccs1` (configuration not stated), for which the inhibition was -12.4% (inactive). Next, `CCCCCCN1C(=O)C(O)=C(C(C)=O)C1c1ccc(Cl)cc1` (configuration not stated): 3.1% (inactive).

In the case of `CC(=O)N(C1=C(N)C(=O)c2ccccc2C1=O)C(C)C`, the inhibition is 54.5% (active). Next, `CC1CC(C)CN(CCCNC(=O)c2csc3c2CCCC3)C1` (configuration not stated): 8.3% (inactive); `CCOC(=O)C1=C(c2ccccc2)Nc2ncnn2C1c1cc(OC)ccc1OC` (configuration not stated): 7.8% (inactive). As for `Cc1c(Nc2cc(N3CCCCCC3)c3nonc3c2[N+](=O)[O-])c(=O)n(-c2ccccc2)n1C`, the inhibition was 51.5% (active). Regarding `CC(C)CC1NC(=O)N(CC(=O)N2CCCc3ccccc32)C1=O` (configuration not stated), the inhibition was -5.9% (inactive).

For `Cc1cc(O)ccc1Nc1nc(-c2sc(N)nc2C)cs1`, the inhibition is 2% (inactive). For the molecule `Cc1ccc(S(=O)(=O)CC2CSc3nc4ccccc4n32)cc1` (configuration not stated), the inhibition was 9.4% (inactive). Take `CCOC(=O)c1ccc(NC(=O)CSc2nnc(CNc3ccc(OC)cc3)n2C)cc1`: the inhibition is 53.5% (active).

On to `CCN(CC)P(=O)(Nc1ccc(SC(F)F)cc1)c1ccc(N(C)C)cc1NC(=O)c1ccco1` (configuration not stated), for which the inhibition was 35.4% (inactive). Next, `CC(=O)N1CCc2cc(NC(=O)c3ccc(C)cc3)ccc21`: 3.7% (inactive). Regarding `CC(Sc1cccc[n+]1[O-])C(=O)Nc1ccc(Oc2ccccc2)cc1` (configuration not stated), the inhibition is 0% (inactive). Turning to `CC(=O)Oc1ccc2c(c1)c(C(C)=O)c(C)n2C`, the inhibition was -2.9% (inactive).
